Compound activity as filed in PubChem.
Hits are enriched below; roughly 3.3% of the tested compounds scored in any of these assays.
ROMK mod: modulates human ROMK potassium channel activity; P48048; Tet-inducible ROMK, thallium flux fluorescence; actives lie on both sides; B-score at 10 µM; 2% of 130,000 active; AID 1918;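 active = signal ratio slope over the read window, or its plate-corrected B-score, at least 3 SD from the plate mean, either direction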;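 note: B-score of the F/F0 ratio slope over 7 to 12 s after thallium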
Arbovirus anti: arbovirus infection inhibition | inhibition, % at 10 µM | AID 1251 | 0.37% of 200,000 active | arbovirus infection cell-based antiviral screen; in the data active = inhibition above about 30%
PERK inhibitor: blocks human PERK kinase; 0.17% of 220,000 active; CHO PERK-DD fusion, SEAP luminescence translation reporter; Q9NZJ5; inhibition, % at 5.6 µM;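 active = inhibition above the mean inhibition of all tested compounds plus 3 SD, set separately per screening campaign, cut at about 2.9% in these data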;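 note: PERK kinase domain activated by AP20187 dimerizer at 100 nM; 0% = DMSO with dimerizer and 100% = rapamycin at 8.4 µM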
Target sequence (Q9NZJ5 whole entry, looked up, the tested form may be a part): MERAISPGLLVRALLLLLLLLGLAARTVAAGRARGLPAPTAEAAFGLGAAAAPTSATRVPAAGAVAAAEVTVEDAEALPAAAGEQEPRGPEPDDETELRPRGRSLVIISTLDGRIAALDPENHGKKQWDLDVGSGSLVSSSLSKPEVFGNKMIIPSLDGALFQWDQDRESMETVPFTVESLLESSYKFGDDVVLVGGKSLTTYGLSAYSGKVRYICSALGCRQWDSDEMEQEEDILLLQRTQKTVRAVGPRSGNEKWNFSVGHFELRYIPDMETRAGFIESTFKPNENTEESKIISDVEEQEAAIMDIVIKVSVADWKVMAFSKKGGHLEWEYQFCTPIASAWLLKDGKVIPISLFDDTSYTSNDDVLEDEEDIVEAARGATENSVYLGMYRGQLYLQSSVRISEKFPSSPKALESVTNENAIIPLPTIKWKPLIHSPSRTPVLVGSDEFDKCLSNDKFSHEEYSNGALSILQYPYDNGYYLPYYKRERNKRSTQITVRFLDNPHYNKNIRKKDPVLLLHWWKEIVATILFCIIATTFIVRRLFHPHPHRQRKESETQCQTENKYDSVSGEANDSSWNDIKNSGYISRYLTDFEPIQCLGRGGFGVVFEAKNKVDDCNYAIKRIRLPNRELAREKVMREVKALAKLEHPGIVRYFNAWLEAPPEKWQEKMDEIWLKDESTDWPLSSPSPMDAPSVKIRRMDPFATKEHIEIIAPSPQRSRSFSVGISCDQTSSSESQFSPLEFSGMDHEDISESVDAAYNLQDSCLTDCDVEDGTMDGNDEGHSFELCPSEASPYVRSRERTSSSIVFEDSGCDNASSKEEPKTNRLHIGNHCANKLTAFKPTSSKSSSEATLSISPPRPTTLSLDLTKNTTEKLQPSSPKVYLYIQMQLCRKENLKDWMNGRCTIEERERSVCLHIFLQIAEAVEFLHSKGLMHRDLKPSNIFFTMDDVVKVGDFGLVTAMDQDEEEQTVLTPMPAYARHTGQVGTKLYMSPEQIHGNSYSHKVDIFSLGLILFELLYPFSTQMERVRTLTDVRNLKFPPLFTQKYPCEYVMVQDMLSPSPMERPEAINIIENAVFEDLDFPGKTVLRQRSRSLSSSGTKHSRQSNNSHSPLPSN
WT yeast gro inh: growth inhibition of WT yeast, mitochondrial fusion screen; inhibition, % at 10 µM; mitochondrial fusion phenotypic screen, WT strain; 2.1% of 190,000 active; AID 1362; in the data active = inhibition above about 58%; tested in S. cerevisiae
The depositor's hits bear a star; . = no result shown.

SMILES	ROMK mod	Arbovirus anti	PERK inhibitor	WT yeast gro inh
COc1ccc(NCc2nc3ccccc3n2CCOc2ccccc2)cc1	.	-7.8	-0.9	21.1
Cn1c(SCc2c(F)cccc2Cl)nc2c(c1=O)SCC2	.	-7.5	0.4	66.2*
CC1(C(=O)NC(=S)NNC(=O)c2ccncc2)CCCCC1	0.703	-25.1	0.9	1.6
CCC(=NCc1ccc(Cl)c(Cl)c1)c1nc(-c2ccco2)oc1O	-0.91	-34.3	-0.2	66.6*
COc1ccc(CCNC(=S)Nc2ccc(OC)cc2)cc1	-0.0117	-1.6	0.3	7.5
CCCCSc1nnc(CCNC(=O)OC(C)(C)C)o1	.	.	-0.7	.
CCOC(=O)N1CCN(CC(O)COCCC23CC4CC(CC(C4)C2)C3)CC1 (centres undefined)	-0.896	-18.8	-0.7	60.0*
Nc1cc(=O)nc(SCC(=O)NC2CCCCC2)n1-c1ccccc1	-0.919	2.6	0.0	3.0
COc1ccccc1C(=O)Nc1nnc(-c2ccc3c(c2)CCCC3)o1	.	-15.7	0.2	60.0*
CN(C)c1cc(N/N=C\c2ccccc2)nc(N(C)C)n1	-2.13	-9.4	-0.6	58.7*
Cc1cc(/C=N/NC(N)=S)c(C)n1-c1ccc(Cl)c(Cl)c1	-0.45	-7.0	-0.6	63.4
CCN1/C(=C/c2ccc3cc(C)ccc3[n+]2CC)Sc2cc(C)c(C)cc21	.	-34.7	-0.1	91.6*
CCc1nnc(NS(=O)(=O)c2ccc(N3C(=O)C4CC=C(Cl)CC4C3=O)cc2)s1 (centres undefined)	0.592	8.2	1.2	-19.6
Cc1sc(-n2c(C)cc(/C=C3\SC(=S)NC3=O)c2C)c(C#N)c1C	2.03	-3.9	0.5	76.7*
CN(C)CCCN(C(=O)c1ccco1)c1nc2ccc(Br)cc2s1	-0.0252	-20.2	-0.7	22.1
Oc1ccccc1-c1cc(-c2ccccc2)no1	0.592	7.0	-0.8	-6.0
C=CCn1c(=S)[nH]c2scc(-c3cccs3)c2c1=O	3.55*	3.4	1.1	33.9
Cc1ccc(C(=O)NC(=S)NNC(=O)COc2ccccc2C)cc1	3.05*	-17.0	2.4	32.8
COc1ccc(C2CC(c3cccs3)=NN2S(=O)(=O)c2ccc(C)cc2)cc1 (centres undefined)	.	.	-0.7	.
Cn1c(O)c(/C=N/Nc2ccccc2)c(=O)n(C)c1=O	-0.089	-34.9	0.3	66.7*
O=C(CCCN1C(=O)/C(=C/c2cccs2)SC1=S)Nc1cccc(C(=O)O)c1	-0.132	38.1*	0.6	2.8
CCCCOC(=O)c1ccc(NC(=O)c2ccccc2OC)cc1	0.0117	7.1	-1.1	64.5*
CNCCCC1Sc2ccccc2Oc2ccccc21 (centres undefined)	-3.68*	-36.2	-0.4	7.5
Cc1cccc(OCCCCCn2ccnc2)c1C	.	-14.0	-0.2	67.0*
CCOC(=O)Cc1c(C)nc2c(-c3ccccc3)c(-c3ccccc3)[nH]n2c1=O	.	-28.1	0.4	-1.4
SMILES	ROMK mod	Arbovirus anti	PERK inhibitor	WT yeast gro inh
O=C(Nc1cccnc1)c1cccc(S(=O)(=O)N2CCc3ccccc32)c1	-1.03	5.6	-0.1	6.2
Cc1cccc(NC(=O)CSc2nnc(-c3ccc(S(=O)(=O)N4CCOCC4)cc3)n2C)c1	.	-5.5	2.0	10.7
CSc1ncc(Cl)c(C(=O)Nc2cccc(C)c2)n1	.	2.6	0.6	-5.9
COc1ccc(-c2cnc(OC(C)(C)C)nc2OC(C)(C)C)cc1OC	-0.135	-6.3	-0.4	26.1
Cc1ccccc1C(=O)Nc1nnc(-c2ccncc2)o1	.	-1.6	0.3	-0.1
CCCC(=O)Nc1cccc(NC(=O)c2ccc([N+](=O)[O-])cc2Cl)c1	.	45.1*	0.3	-1.5
O=C(O)CSc1ncnc2scc(-c3ccc(Br)cc3)c12	0.0411	.	3.6*	.
O=C(NCc1ccco1)c1cc(-c2ccc(F)cc2)on1	.	2.1	0.9	-0.4
Cc1cccc2c1N(CCCOc1ccccc1)C(=O)C2=O	.	1.1	-0.7	-1.2
Cc1ccc(-c2cc(-c3ccccc3)no2)c(O)c1	.	35.8*	0.5	-0.7
Cc1cc(C)nc(Nc2n[nH]c(-c3ccc(N)cc3)n2)n1	1.51	2.7	-0.5	59.6*
CCn1c(O)c(C2=c3ccccc3=NC2=O)c2cc(Br)ccc21	0.973	-15.3	-0.2	71.8*
CC(NC(=O)Cc1ccccc1)C1COc2ccccc2O1 (centres undefined)	0.718	-3.0	3.1*	6.7
CC(=O)N1C(Nc2ccc(Cl)cc2)CCN1c1ccccc1 (centres undefined)	.	-7.2	0.1	-12.9
S=C(NCCc1ccccc1)NN=C1CCCCCC1	-0.0792	2.5	0.2	65.7*
COc1ccc(NCc2nc3ccccc3n2CCOc2ccc(C)cc2)cc1	-0.999	-19.8	-1.7	71.4*
CC(C)(C)c1ccc(C(=O)NNC(=S)NCC2CCCO2)cc1 (centres undefined)	.	12.0	1.0	-5.1
CCOC(=O)C(CC)Sc1nc2c(cnn2-c2ccccc2)c(=O)[nH]1 (centres undefined)	.	18.4	-0.3	8.4
CC(=O)N1N=C(c2ccc(Br)cc2)CC1c1cn(C)c2ccccc12 (centres undefined)	.	-41.1	0.0	74.2*
Cc1ccc(C(C(=O)NC(C)(C)C)N(Cc2cccs2)C(=O)c2csnn2)cc1 (centres undefined)	-0.401	.	-1.7	.
N#C/C(=C\c1ccc(-c2cccc([N+](=O)[O-])c2)o1)c1nnc(N2CCOCC2)n1-c1ccccc1	0.0253	-12.0	-0.1	-17.5
CCOc1cc(/C=N/NC(=O)COc2ccccc2C)ccc1OC(=O)c1cccs1	1.22	7.7	1.8	64.9*
O=C(Cn1cnc2cc([N+](=O)[O-])ccc2c1=O)Nc1cccc2ccccc12	.	.	-0.4	.
CN1CCN(S(=O)(=O)c2ccc(NC(=S)NC(=O)c3ccc(Cl)cc3)cc2)CC1	-0.271	48.6*	-1.0	21.8
COc1ccc(C(=O)NCCc2nnc(SCC(=O)Nc3ccccc3C(C)C)n2C)cc1	0.288	3.7	-1.3	16.8
SMILES	ROMK mod	Arbovirus anti	PERK inhibitor	WT yeast gro inh
Cn1c(=O)n(Cc2ccc(Cl)cc2)c2ccccc21	-0.623	-5.8	-0.6	8.6
Cc1cc(NC(=O)CSc2nc(C3CC3)nc3sc(C)c(C)c23)no1	0.948	-22.6	0.6	0.9
O=C(NC1CCCCC1)c1sc(=S)n2c1[nH]c(=O)c1ccccc12	-2.61	11.2	0.2	64.1*
CCn1cc([N+](=O)[O-])c(C(=O)N2N=C(c3ccccc3)CC2c2ccc([N+](=O)[O-])cc2)n1 (centres undefined)	-0.935	3.1	-1.3	-3.6
Cc1ccc(-c2cc(C(F)F)n3ncc(C(=O)N4CCc5ccccc5C4)c3n2)cc1	5.82e-05	-17.4	-1.1	76.9*
CCCC(NC(=S)NCC1CCCO1)C12CC3CC(CC(C3)C1)C2 (centres undefined)	-0.146	14.2	1.1	79.0*
O=c1[nH]c2c(s1)C(c1ccccc1)C1C3CCC(C3)C1S2 (centres undefined)	0.327	28.6	0.5	30.6
O=C(C1=NNCC1c1ccccc1)C1OC1c1ccccc1 (centres undefined)	0.0365	.	-0.7	.
CCOC(=O)c1cc(-c2ccccc2)n(CCC(=O)N2CCN(c3ccccn3)CC2)c1C	-2.09	-5.9	-0.5	5.7
CCN(CC)S(=O)(=O)c1ccc(N2CCOCC2)c(NC(=O)c2ccccc2)c1	0.957	-0.2	-1.7	27.5
CCOc1ccccc1NC(=O)NC1CC2CCCC(C1)N2Cc1nnnn1CCc1ccccc1 (centres undefined)	.	5.8	-0.4	0.0
Cc1ccc(C2CC(=O)c3cnn(-c4nc(C)cc(C)n4)c3C2)cc1 (centres undefined)	0.8	35.6*	-0.2	4.0
